Source: PubChem BioAssay (Tox21)
Records with an inconclusive call do not appear. A number with no mark means an inactive call. Active and inactive are the calls of the source. Calls come from the whole dose curve.

Target: Acetylcholinesterase (Homo sapiens) (UniProt P22303)
Assay: Acetylcholinesterase (AChE) small molecule antagonists: colormetric cell-based qHTS assay (AID 1347395); note: nearly all actives have a fitted effect of over 30% in size
Conditions: SH-SY5Y cells AChE activity, colorimetric (Ellman); series mostly up to 115 µM; activity, negative = inhibition: at the top concentration
From the text: National Center for Advancing Translational Sciences [NCATS]
Division of Preclinical Innovation [DPI]
U.S. Environmental Protection Agency [EPA]
National Institutes of Environmental Health Sciences [NIEHS]
National Toxicology Program [NTP]
U.S. Food and Drug Administration [FDA]
Acetylcholinesterase (AChE) is the primary cholinesterase in the body that hydrolyzes a key neurotransmitter, acetylcholine. Inhibition of AChE activity can lead to neurotoxicity. The known inhibitors include organophosphorous pesticides (OP), chemical warfare agents, drugs, and various phytochemicals.
A homogenous cell-based assay using the Amplite Colormetric acetylcholinesterase assay kit (AAT Bioquest, Sunnyvale, CA) was used to evaluate the chemicals in the Tox21 10K library that inhibit AChE activity. The assay uses 5, 5-dithiobis-(2-nitrobenzoic acid) (DTNB) to quantify the thiocholine produced from the hydrolysis of acetylthiocholine by AChE from the SH-SY5Y cells.
Tox21 Assay Protocol Summary:
For the cell-based AChE assay, 2,000 SH-SY5Y cells in 4 uL/well were dispensed into black, clear-bottom 1536-well plates using a Multidrop Combi dispenser (Thermo Scientific, MA). The assay plates were incubated overnight at 37 C to allow cells to attach to the wells, followed by the transfer of 23 nL of compound or DMSO (vehicle control) by a Pintool Station (Wako Automation, CA). The plates were incubated for 30 min at 37 C and 5% CO2, followed by the addition of 4 uL of detection cocktail solution (DTNB, acetylthiocholine) into each well using a Flying Reagent Dispenser (Beckman Coulter, CA) and then 90 min incubation at 37 C.
% is set by controls: 0 for no effect and ±100 for the full control effect.

Chain of Acetylcholinesterase (Homo sapiens) (P22303 whole entry, looked up): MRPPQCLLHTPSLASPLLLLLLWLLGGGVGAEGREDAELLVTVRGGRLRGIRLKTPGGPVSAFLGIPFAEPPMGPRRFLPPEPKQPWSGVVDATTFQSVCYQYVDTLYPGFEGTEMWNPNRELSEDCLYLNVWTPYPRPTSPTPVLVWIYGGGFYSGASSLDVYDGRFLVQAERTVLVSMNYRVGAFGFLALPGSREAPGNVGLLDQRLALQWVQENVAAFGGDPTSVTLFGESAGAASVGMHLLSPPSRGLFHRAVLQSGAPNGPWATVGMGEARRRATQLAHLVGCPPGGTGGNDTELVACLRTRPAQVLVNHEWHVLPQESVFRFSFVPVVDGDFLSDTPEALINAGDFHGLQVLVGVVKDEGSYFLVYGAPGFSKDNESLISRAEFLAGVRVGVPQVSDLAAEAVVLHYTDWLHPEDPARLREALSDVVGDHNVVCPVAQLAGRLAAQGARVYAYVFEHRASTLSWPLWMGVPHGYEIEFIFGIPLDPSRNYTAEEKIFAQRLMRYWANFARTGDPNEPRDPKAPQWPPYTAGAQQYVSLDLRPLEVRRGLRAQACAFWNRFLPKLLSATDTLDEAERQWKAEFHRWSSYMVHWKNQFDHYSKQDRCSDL

SMILES | Potency | activity, negative = inhibition
COC(=O)/C=C\C(=O)OC | inactive | –
CCCCCC(CO)CCC (stereo not given) | – | 0.682%
CCCCC(CC)COC(=O)CCCCC(=O)OCc1ccccc1 (stereo not given) | – | 2.33%
c1ccc2cc3ccccc3cc2c1 | inactive | –
O=C(O)CCCCC(=O)O | inactive | –
O=C(O)c1ccccc1Nc1cc(Cl)ccc1C(=O)O | – | 1.23% [at 23.6 µM]
CC(=O)O[C@@H]1C(=O)O[C@@H]2[C@H]1OC(=O)[C@@H]2OC(C)=O | – | 0.841% [at 52.9 µM]
CCC(=O)c1ccc(O)cc1 | – | 1.24% [at 52.9 µM]
Nc1ccc2c3c(cccc13)-c1ccccc1-2 | – | 0%
CCOCCn1c(C2CCN(CCc3ccc(C(C)(C)C(=O)O)cc3)CC2)nc2ccccc21 | – | 4.77% [at 52.9 µM]
CCCc1cc(=O)[nH]c(=S)[nH]1 | inactive | –
CCOCC(O)COc1ccc(NC(=O)CC[S+](C)C)cc1 (stereo not given) | – | -6.56% [at 52.9 µM]
CCO[Si](CCCCl)(OCC)OCC | – | 1.32%
COc1cc2ncnc(Nc3cccc(Cl)c3)c2cc1OC | – | 5.54% [at 23.6 µM]
O=c1oc(=O)c2cc3c(=O)oc(=O)c3cc12 | inactive | –
CCOC(C)=O | – | 2.51%
O=C(O)C1(C(=O)O)CCC1.[NH2-].[NH2-].[Pt+2] | – | 1.4% [at 52.9 µM]
CCCCCCCCOS(=O)(=O)O | – | 1.05%
c1ccc(CC2=NCCN2)cc1 | – | 2.69% [at 52.9 µM]
O=C(Nc1ncc([N+](=O)[O-])s1)c1cccs1 | – | 10.3% [at 52.9 µM]

SMILES | Potency | activity, negative = inhibition
CCCCC(=O)O | inactive | –
COc1cc(O)c(C(=O)c2ccccc2)cc1S(=O)(=O)O | inactive | –
O=C[C@@H](O)[C@H](O)[C@H](O)CO | – | 3.68%
C1CSCCS1 | – | 0.511%
O=C(CCc1ccc(O)cc1)c1c(O)cc(O)cc1O | – | 3.96%
CCCCCCC/C=C/C=O | – | -6.27%
COC(=O)c1ccccc1OC | – | 1.58%
CC(C)c1cccc(O)c1 | – | 1.37%
O=C(O)c1ccc(C(=O)O)cc1 | inactive | –
CC(=O)N[C@@H](Cc1ccc(O)cc1)C(=O)O | – | 0.39% [at 52.9 µM]
COc1cc(C=O)ccc1OC(=O)C(C)C | – | -0.743%
CC(=O)Oc1ccccc1C(=O)Nc1ncc([N+](=O)[O-])s1 | inactive | –
Cc1ncsc1CCO | – | 4.74%
C[C@@H]1C[C@H]2[C@@H]3CCC4=CC(=O)C=C[C@]4(C)[C@@]3(F)[C@@H](O)C[C@]2(C)[C@@]1(O)C(=O)COP(=O)(O)O | – | -1.75%
Cc1c2ccccc2c(C)c2c1ccc1ccccc12 | inactive | –
NNC(=O)c1ccncc1 | inactive | –
CC[C@]1(O)C[C@@H]2CN(CCc3c([nH]c4ccccc34)[C@@](C(=O)OC)(c3cc4c(cc3OC)N(C)[C@H]3[C@@](O)(C(=O)OC)[C@H](OC(C)=O)[C@]5(CC)C=CCN6CC[C@]43[C@@H]65)C2)C1 | inactive | –
CC1(C)[C@@H]2CC[C@@]1(C)[C@H](O)C2 | – | -1.05%
CCCCCOC(=O)CCC | – | 12.8%
CCCCCCCCCCCCCOC(=O)CCSCCC(=O)OCCCCCCCCCCCCC | – | 3.05% [at 23.6 µM]
